Test results published in PubChem BioAssay (NCI).
This is part of a sample that, as a whole, favours compounds with a hit. Of some 79,000 tested, about 15% had one in any assay. The source made the active and inactive calls. Rule as the data show it: active = growth inhibition above about 70%; inactive = the rest.

Tests used:
[1] = NCI Yeast Anticancer Drug Screen. Data for the rad50 strain (AID 155);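 also: 0% = growth of vehicle-only cultures of the same strain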; conditions: S. cerevisiae rad50 strain growth inhibition, active compounds read high; at 50.0 µM unless noted
Outline: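 Relative growth inhibition (compound vs vehicle) was measured in yeast with a defined repair-gene alteration.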

[2] = NCI Yeast Anticancer Drug Screen. Data for the mec2-1 strain (AID 157); conditions: S. cerevisiae mec2-1 strain, active compounds read high; at 50.0 µM unless noted
Outline: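 Compounds were applied to mec2-1 yeast cells. Their growth was then compared with that of vehicle-treated cultures to give growth inhibition.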

[3] = NCI Yeast Anticancer Drug Screen. Data for the sgs1 mgt1 strain (AID 161);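 also: 0% = growth of cultures given vehicle only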; conditions: S. cerevisiae sgs1 mgt1 strain, active compounds read high; at 50.0 µM unless noted
Outline: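 Yeast cells carrying a defined DNA-repair defect were exposed to test compounds. Growth inhibition was measured relative to vehicle-treated controls.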

[4] = NCI Yeast Anticancer Drug Screen. Data for the cln2 rad14 strain (AID 165);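 also: 0% = growth equal to vehicle treated cultures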; conditions: S. cerevisiae cln2 rad14 strain, active compounds read high; at 50.0 µM unless noted
Outline: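 Strain: cln2 rad14 yeast, altered in cell cycle control and DNA damage repair. Read-out: growth inhibition vs vehicle.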

[5] = NCI Yeast Anticancer Drug Screen. Data for the bub3 strain (AID 167); conditions: S. cerevisiae bub3 mutant strain, active compounds read high; at 50.0 µM unless noted
Outline: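 Screening used yeast with an engineered genetic alteration affecting cell cycle control. Compound-exposed cultures were compared with vehicle cultures, and reduced growth was taken as inhibition.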

[6] = NCI Yeast Anticancer Drug Screen. Data for the mlh1 rad18 strain (AID 175); conditions: S. cerevisiae mlh1 rad18 strain growth inhibition, active compounds read high; at 50.0 µM unless noted
Outline: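 A repair-deficient yeast strain is exposed to test compound, and growth is scored relative to vehicle-treated controls.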

Measured: growth inhibition

Cc1cc2ccccc2c[n+]1CC(O)C[n+]1cc2ccccc2cc1C
inactive: [1] -18.9% | [2] -31.1% | [3] -36.4% | [4] -27.7% | [5] -45% | [6] -0.8%

CN(CC#CC#CCN(C)c1ccccc1)c1ccccc1
inactive: [1] -14.2% | [2] -28.1% | [3] -13.6% | [4] -27% | [5] -35.2% | [6] -20.1%

O=c1oc(-c2ccc([N+](=O)[O-])cc2)nc2cc(Cl)ccc12
inactive: [1] 17.8% | [2] 9.15% | [3] 44.7% | [4] 8.85% | [5] 44.9% | [6] 18.6%

O=C(Nc1cccc(Cl)c1)Oc1c([N+](=O)[O-])cc(Cl)cc1[N+](=O)[O-]
inactive: [1] 13.2% | [2] 6.75% | [3] 21.1% | [4] -12% | [5] 0.15% | [6] 28.3%

CCOC(=O)C(Cc1c[nH]c2c(N(CCO)CCO)cccc12)(NC(C)=O)C(=O)OCC
inactive: [1] -0.45% | [2] -17.2% | [3] 16% | [4] 21.7% | [5] -5.55% | [6] 9.95%

c1ccc(NN(Cc2cnccn2)c2ccccc2)cc1
inactive: [1] 9.75% | [2] -2.65% | [3] -24.9% | [4] -29.9% | [5] -56.5% | [6] -12%

CCOCC(Br)C(OCC)OCC (stereo not drawn)
inactive: [1] 19.2% | [2] -6.65% | [3] 8.15% | [4] 20.9% | [5] 0.45% | [6] 26.1%

CCOC(=S)Nc1ccccc1[N+](=O)[O-]
inactive: [1] 8.05% | [2] -10.6% | [3] 0.05% | [4] -57.6% | [5] -23.6% | [6] -9.15%

c1cc(-c2cnc(-c3ccc4c(c3)CCCO4)o2)ccn1
inactive: [1] 40.5% | [2] 29.9% | [3] 31.6% | [4] 17.9% | [5] 46.5% | [6] 44.1%

Nc1cc2c(cc1[N+](=O)[O-])-c1ccc(Cl)cc1C2=O
inactive: [1] 58.5% | [2] -2.45% | [3] 1.45% | [4] 7.5% | [5] -1.95% | [6] 41.2%

COc1ccc2c(c1)c(CC(=O)O)c(C)n2Cc1ccccc1
inactive: [1] -13.7% | [2] -16% | [3] -13.7% | [4] -14.8% | [5] 17.4% | [6] -7.65%

COc1ccc(C=O)c(Cl)c1OC
inactive: [1] 26.8% | [2] 14.4% | [3] 0.95% | [4] 6.55% | [5] -7.85% | [6] -16.8%

CN1C(=O)N(c2cc(Cl)cc(Cl)c2)C(=N)C1=S
inactive: [1] 7.1% | [2] 1.75% | [3] 17.6% | [4] -3.1% | [5] 32.5% | [6] 37.5%

OCC(O)C1OC(O)C(O)C(O)C1O (stereo not drawn)
inactive: [1] 1.45% | [2] -7.75% | [3] -32.2% | [4] -49.4% | [5] -6.75% | [6] 10.4%

COc1ccc(/C=C2/C/C(=C/c3ccc(OC)cc3)C2=O)cc1
inactive: [1] 14.2% | [2] 9.25% | [3] 10.2% | [4] 7.2% | [5] 4.65% | [6] 15%

CCN(CC)C(=O)/C=C/c1ccccc1
inactive: [1] -54.9% | [2] -28.6% | [3] -6.05% | [4] -33.2% | [5] 1.7% | [6] -14.8%

N#CCc1cccc(Cl)c1Cl (tested in a mixture with another compound)
inactive: [1] 6.8% | [2] -15.3% | [3] 3.55% | [4] -22.4% | [5] 14.4% | [6] -7.55%

COC(=O)C(Cc1ccccc1)C(=O)C(CC(=O)OC(C)(C)C)NC(=O)OC(C)(C)C (stereo not drawn)
inactive: [1] 14.7% | [2] 1.15% | [3] 17% | [4] 10.8% | [5] 22.1% | [6] -27.5%

O=C(OCCCl)c1ccc(Cl)c(Cl)c1
inactive: [1] 5.75% | [2] -20.1% | [3] 7.05% | [4] 9% | [5] 3.75% | [6] -19.9%

C[C@H](C(=O)O)C(=O)NC(=O)N(Cc1ccccc1)N=O
inactive: [1] -24% | [2] -24.6% | [3] -26.8% | [4] 14.3% | [5] -1.25% | [6] -8.3%

CSc1nc(N)c2cnn(Cc3ccccc3)c2n1
inactive: [1] 28.4% | [2] 12.5% | [3] 34% | [4] 8.95% | [5] 31.4% | [6] 31.4%

Cc1nc2[nH]c(=O)[nH]c(=O)c2s1
inactive: [1] -5.65% | [2] 4.15% | [3] -1.25% | [4] -6.6% | [5] -10.8% | [6] -2.35%

CC(=O)Nc1ccc2ccccc2c1[N+](=O)[O-]
inactive: [1] -11.1% | [2] -14.4% | [3] -17.4% | [4] -64.5% | [5] -35.8% | [6] 15.7%

Nc1nc(-c2cc(Br)ccc2N=NN2CCCCC2)nc2ccc(Br)cc12
active: [1] 82.2% | [3] 79.5% | [6] 70.8%
inactive: [2] 37.2% | [4] 46% | [5] 22.3%

CCCCC1(CC)COC(C)(CC)OC1 (stereo not drawn)
inactive: [1] 29.4% | [2] 15.7% | [3] 5.3% | [4] -26.6% | [5] -19.4% | [6] 17.5%

CC1CC(=O)C(CC(=O)O)C1C(C(=O)C(=O)Nc1c(C#N)cccc1[N+](=O)[O-])[N+](=O)[O-] (stereo not drawn)
inactive: [1] -37.7% | [2] -16.6% | [3] -43% | [4] 15.8% | [5] -43.8% | [6] -36.8%

CCCCCCCCC(O)C#CC(O)CCCCCCCC (stereo not drawn)
inactive: [1] -18% | [2] -20.9% | [3] -5.6% | [4] -12.9% | [5] -12.6% | [6] -8.85%

CCCCCCCC(=O)C1C(=O)OC(C)(C)OC1=O
inactive: [1] 9.65% | [2] -6.45% | [3] -7.85% | [4] 9.65% | [5] -0.5% | [6] -7.15%

O=C1CCCC2CCCC(=O)N12
inactive: [1] -1.35% | [2] -0.85% | [3] -0.4% | [4] 8.9% | [5] 1% | [6] -9.7%

COc1ccc(C(=O)c2ccc(Br)s2)cc1
inactive: [1] 5.9% | [2] -6.65% | [3] 12.8% | [4] -14.4% | [5] 13.8% | [6] 33%

O=C(NO)Nc1ccccc1Cl
inactive: [1] 6.45% | [2] 9.45% | [3] 10.5% | [4] -1.65% | [5] -4.25% | [6] 8.9%

CC(=O)Nc1ccc2nc(SC(C)C)sc2c1
inactive: [1] 39.4% | [2] 7.7% | [3] 31.6% | [4] 17.4% | [5] 13.1% | [6] 19.9%

CCN(CC)CCN=c1nc(/C=C\C=C\NN(C)C(=S)SC)c(C)nn1C
inactive: [1] -49.7% | [2] -7.95% | [3] -15% | [4] -12.3% | [5] -1.05% | [6] -12.8%

Clc1c(Cl)c(Cl)c(C[n+]2c(Cl)sc3ccccc32)c(Cl)c1Cl
inactive: [1] 12.6% | [2] 10.2% | [3] 5.05% | [4] -6.6% | [5] 10.3% | [6] 6.2%

C=C(C)CC(=O)O.CC(=O)[CH-]C(C)=O.CC(=O)[CH-]C(C)=O.CC(=O)[CH-]C(C)=O.[Zn+2].[Zn]
inactive: [1] 30.2% | [2] 10.8% | [3] 16.2% | [4] 6.8% | [5] -0.85% | [6] 21.1%

O=C(O)c1cccc(C(=O)O)c1Sc1ccccc1
inactive: [1] 1.9% | [2] 1.9% | [3] 5.75% | [4] 11.3% | [5] -0.1% | [6] 12.1%

O=C(NC(=S)Nc1ccccc1F)c1cccc([N+](=O)[O-])c1
active: [2] 77.2% | [3] 79.2% | [6] 80%
inactive: [1] 26.1% | [4] 11.4% | [5] 49.7%

CCCCCOC1OC(=O)C(Cl)=C1Cl (stereo not drawn)
inactive: [1] 65.3% | [2] 36.7% | [3] 63.2% | [4] 61.7% | [5] 54.8% | [6] 44%
